From PubChem BioAssay (NCI)
Compounds without any hit were thinned out: in the full panel of roughly 79,000, 15% have a hit. Values without a mark were called inactive. Active and inactive are the calls of the source. Rule as the data show it: active = growth inhibition above about 70%; inactive = the rest.

assay: NCI Yeast Anticancer Drug Screen. Data for the cln2 rad14 strain (AID 165);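 also: 0% = growth equal to vehicle treated cultures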; conditions: S. cerevisiae cln2 rad14 strain, at 50.0 µM, hits give high values
Method in brief: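 Test compounds were added to cln2 rad14 yeast cultures; inhibition of growth was then determined by comparison with vehicle treatment.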

Going from `CCN(CC)CC[n+]1ccc2c(C)c3[nH]c4ccc(O)cc4c3c(C)c2c1` to `CC[n+]1ccc2c(C)c3[nH]c4ccc(O)cc4c3c(C)c2c1`, the growth inhibition rises from -21.6% to 9.35%.

Going from `O=[n+]1c2ccc(Cl)cc2n([O-])c2ccc(Cl)cc21` to `Cc1ccc(S(=O)(=O)Oc2cc(Cl)c(Cl)cc2Cl)cc1`, the growth inhibition rises from -74.2% to -9.8%.

Going from `CC[C@@]1(O)C(=O)OCc2c1cc1n(c2=O)Cc2cc3c(N)cccc3nc2-1` to `COc1cc2c(c(OC)c1OC)-c1c(cc3c(c1OC)OCO3)CC(C)C(C)(O)C2OC(=O)c1ccccc1` (stereo not drawn), the growth inhibition rises from -8.35% to 50.2%.

Compared with `O=c1ssc2ncccc12`, `COc1ccc2ccc3ccccc3c2c1C=O` is lower in growth inhibition: 49.6% for the first, 17.6% for the second.

Compared with `O=C1C2C(C(=O)N1c1ccc(OCc3ccccc3)cc1)C1c3ccccc3C2C2CCCCN21` (stereo not drawn), `COc1ccc(-c2cn(-c3ccc(I)cc3)c3ncnc(N)c23)cc1` is lower in growth inhibition: 4.85% for the first, -0.5% for the second.

Compared with `CCOC(=O)C(NC(=O)c1ccccc1)(N1CCN(c2cc3c(cc2F)c(=O)c(C(=O)O)cn3C2CC2)CC1)C(F)(F)F` (stereo not drawn), `NNC(=O)CCc1ccc2ccc3ccccc3c2c1` is higher in growth inhibition: 18.5% for the first, 24.6% for the second.

Compared with `C/C(=N\O)C1CC2C=C(C#N)C1N(Cc1ccccc1)C2` (stereo not drawn), `CC(=O)ON1C(=O)c2cccc3cccc(c23)C1=O` is higher in growth inhibition: 11.3% for the first, 29.4% for the second.

Compared with `CC(O)C(O)C(O)C(/C=N\Nc1ccccc1)=N/Nc1ccccc1` (stereo not drawn), `c1ccc2c(c1)Oc1cccc3cccc-2c13` is higher in growth inhibition: 8.25% for the first, 25.4% for the second.

First: COc1ccc(/C=C2\SC(=S)N(/C=C/c3nc4ccccc4[nH]c3=O)C2=O)cc1OC
Second: COc1cc(/C=C2\CCc3ccccc3C2=O)cc(OC)c1OC
The growth inhibition of the first is lower: 32.5% for the first, 39.8% for the second.

Compared with `N#CN=Nc1cc(Cl)c(N=NC#N)cc1Cl`, `O=C(c1ccc(Cl)cc1Cl)C(Cl)Cl` is higher in growth inhibition: 20.6% for the first, 53.6% for the second.

Going from `COc1cc(CC2CC(c3ccc4c(c3)OCO4)OC2=O)cc(OC)c1OC` (stereo not drawn) to `COc1ccc(N=C2C(=O)Nc3ccc(Br)cc32)cc1`, the growth inhibition falls from 1.35% to -7.9%.

First: CCC(C)COC(=O)c1ccc(N=Cc2ccc(C=Nc3ccc(C(=O)OCC(C)CC)cc3)cc2)cc1 (stereo not drawn)
Second: CC1(C)C(=O)OC(n2cc(F)c(=O)[nH]c2=O)C1=O (stereo not drawn)
The growth inhibition of the first is lower: 41% for the first, 56.8% for the second.

In the case of `CCOP(=O)(OCC)C(Cc1ccccc1)N=C(c1ccccc1)c1ccccc1` (stereo not drawn), the growth inhibition is reported as 97.8% (active).
In the case of `COC1C=COC2(C)Oc3c(C)c(O)c4c(c3C2=O)/C(=N/C2CCC(O)OC2C)C=C(NC(=O)/C(C)=C\C(=O)C2CC2C(O)C(C)C(O)C(C)C(OC(C)=O)C1C)C4=O` (stereo not drawn), the growth inhibition is reported as 81.4% (active).
For `CC/C(=C(\c1ccccc1)c1ccc(OCCN(C)C)cc1)c1ccccc1`, the growth inhibition was 92% (active).
With `COc1ccccc1N=NC(C(=O)c1ccccc1)C(=O)c1ccccc1` the growth inhibition was 88.8% (active).
In the case of `CC(C)C1=CCC2C(=C1)CCC1C(C)(C(=O)O)CCCC21C` (stereo not drawn) (tested in a mixture with another compound), the growth inhibition is reported as 89.8% (active).
In the case of `CC(=O)[O][Bi]([c]1ccccc1)[c]1ccccc1`, the growth inhibition is reported as 84.7% (active).
In the case of `S=C(N/N=C/c1ccccn1)Nc1ccc(Cl)cc1`, the growth inhibition is reported as 71.9% (active).
For `CNC1C(OC2C(OC3C(O)C(O)C(N=C(N)N)C(O)C3N=C(N)N)OC(C)C2(O)CO)OC(CO)C(O)C1O` (stereo not drawn), the growth inhibition was 81.8% (active).
For `Oc1ccc2ccccc2c1C(c1ccc(Cl)cc1)c1c(O)ccc2ccccc12`, the growth inhibition was 76.8% (active).
For `CCCCN(CCCC)CCSc1ccc(Cl)cc1`, the growth inhibition was 79.4% (active).
In the case of `O=[N+]([O-])CC(SCc1ccccc1)c1ccc2c(c1)OCO2` (stereo not drawn), the growth inhibition is reported as 90.2% (active).
In the case of `COc1cc2c(cc1[N+](=O)[O-])C(=O)C(Br)(Br)CCC2`, the growth inhibition is reported as 90% (active).
With `OCC1OC(OCC(O)C(O)C(O)C(/C=N/Nc2ccccc2)=N/Nc2ccccc2)C(O)C(O)C1O` (stereo not drawn) the growth inhibition was 99.3% (active).
In the case of `Cn1c(=O)c2ccccc2c2ccccc21`, the growth inhibition is reported as 70.5% (active).
With `OC1CCCc2c1cc1ccc3cccc4ccc2c1c34` (stereo not drawn) the growth inhibition was 94% (active).

assay: NCI Yeast Anticancer Drug Screen. Data for the bub3 strain (AID 167); conditions: S. cerevisiae bub3 mutant strain, at 1.2 µM, hits give high values
Method in brief: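 Part of a panel of yeast mutants defective in DNA damage repair or cell cycle regulation. Each strain is grown with compound, and inhibition is calculated relative to solvent-treated cultures.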

Going from `CCN(CC)CC[n+]1ccc2c(C)c3[nH]c4ccc(O)cc4c3c(C)c2c1` to `CC[n+]1ccc2c(C)c3[nH]c4ccc(O)cc4c3c(C)c2c1`, the growth inhibition falls from -10% to -19%.

Compared with `O=[n+]1c2ccc(Cl)cc2n([O-])c2ccc(Cl)cc21`, `Cc1ccc(S(=O)(=O)Oc2cc(Cl)c(Cl)cc2Cl)cc1` is higher in growth inhibition: -1% for the first, 1% for the second.

Compared with `CCOP(=O)(OCC)C(Cc1ccccc1)N=C(c1ccccc1)c1ccccc1` (stereo not drawn), `COc1ccccc1N=NC(C(=O)c1ccccc1)C(=O)c1ccccc1` is higher in growth inhibition: -35% for the first, 4% for the second.

Compared with `CC[C@@]1(O)C(=O)OCc2c1cc1n(c2=O)Cc2cc3c(N)cccc3nc2-1`, `COc1cc2c(c(OC)c1OC)-c1c(cc3c(c1OC)OCO3)CC(C)C(C)(O)C2OC(=O)c1ccccc1` (stereo not drawn) is higher in growth inhibition: -28% for the first, -8% for the second.

Compared with `COC1C=COC2(C)Oc3c(C)c(O)c4c(c3C2=O)/C(=N/C2CCC(O)OC2C)C=C(NC(=O)/C(C)=C\C(=O)C2CC2C(O)C(C)C(O)C(C)C(OC(C)=O)C1C)C4=O` (stereo not drawn), `CNC1C(OC2C(OC3C(O)C(O)C(N=C(N)N)C(O)C3N=C(N)N)OC(C)C2(O)CO)OC(CO)C(O)C1O` (stereo not drawn) is higher in growth inhibition: -6% for the first, -2% for the second.

First: O=c1ssc2ncccc12
Second: Cn1c(=O)c2ccccc2c2ccccc21
The growth inhibition of the first is higher: 2% for the first, -5% for the second.

Compared with `O=C1C2C(C(=O)N1c1ccc(OCc3ccccc3)cc1)C1c3ccccc3C2C2CCCCN21` (stereo not drawn), `CC/C(=C(\c1ccccc1)c1ccc(OCCN(C)C)cc1)c1ccccc1` is higher in growth inhibition: -4% for the first, 5% for the second.

First: COc1ccc(-c2cn(-c3ccc(I)cc3)c3ncnc(N)c23)cc1
Second: COc1ccc(N=C2C(=O)Nc3ccc(Br)cc32)cc1
The growth inhibition of the first is higher: -2% for the first, -7% for the second.

Compared with `CCOC(=O)C(NC(=O)c1ccccc1)(N1CCN(c2cc3c(cc2F)c(=O)c(C(=O)O)cn3C2CC2)CC1)C(F)(F)F` (stereo not drawn), `NNC(=O)CCc1ccc2ccc3ccccc3c2c1` is lower in growth inhibition: -1% for the first, -8% for the second.

Going from `C/C(=N\O)C1CC2C=C(C#N)C1N(Cc1ccccc1)C2` (stereo not drawn) to `O=[N+]([O-])CC(SCc1ccccc1)c1ccc2c(c1)OCO2` (stereo not drawn), the growth inhibition falls from -4% to -28%.

First: CC(O)C(O)C(O)C(/C=N\Nc1ccccc1)=N/Nc1ccccc1 (stereo not drawn)
Second: OCC1OC(OCC(O)C(O)C(O)C(/C=N/Nc2ccccc2)=N/Nc2ccccc2)C(O)C(O)C1O (stereo not drawn)
The growth inhibition of the first is lower: -3% for the first, 2% for the second.

First: COc1ccc(/C=C2\SC(=S)N(/C=C/c3nc4ccccc4[nH]c3=O)C2=O)cc1OC
Second: COc1cc(/C=C2\CCc3ccccc3C2=O)cc(OC)c1OC
The growth inhibition of the first is higher: 4% for the first, -29% for the second.

Going from `N#CN=Nc1cc(Cl)c(N=NC#N)cc1Cl` to `O=C(c1ccc(Cl)cc1Cl)C(Cl)Cl`, the growth inhibition falls from -19% to -20%.

Compared with `c1ccc2c(c1)Oc1cccc3cccc-2c13`, `COc1ccc2ccc3ccccc3c2c1C=O` is lower in growth inhibition: 6% for the first, -2% for the second.

Compared with `CC(C)C1=CCC2C(=C1)CCC1C(C)(C(=O)O)CCCC21C` (stereo not drawn) (tested in a mixture with another compound), `COc1cc2c(cc1[N+](=O)[O-])C(=O)C(Br)(Br)CCC2` is higher in growth inhibition: 8% for the first, 9% for the second.

Going from `CC(=O)[O][Bi]([c]1ccccc1)[c]1ccccc1` to `CC(=O)ON1C(=O)c2cccc3cccc(c23)C1=O`, the growth inhibition falls from 15% to 2%.

Compared with `S=C(N/N=C/c1ccccn1)Nc1ccc(Cl)cc1`, `Oc1ccc2ccccc2c1C(c1ccc(Cl)cc1)c1c(O)ccc2ccccc12` is lower in growth inhibition: -5% for the first, -6% for the second.

Compared with `COc1cc(CC2CC(c3ccc4c(c3)OCO4)OC2=O)cc(OC)c1OC` (stereo not drawn), `OC1CCCc2c1cc1ccc3cccc4ccc2c1c34` (stereo not drawn) is lower in growth inhibition: 15% for the first, -11% for the second.

Going from `CCCCN(CCCC)CCSc1ccc(Cl)cc1` to `CCC(C)COC(=O)c1ccc(N=Cc2ccc(C=Nc3ccc(C(=O)OCC(C)CC)cc3)cc2)cc1` (stereo not drawn), the growth inhibition rises from -9% to 7%.

Work on `CC1(C)C(=O)OC(n2cc(F)c(=O)[nH]c2=O)C1=O` (stereo not drawn) yielded a growth inhibition of 19%.
